Experimental data taken from article PMC12820563, “FoxP3 forms a head-to-head dimer in vivo and stabilizes its multimerization on adjacent microsatellites”.
The full ranking holds about 16,000 sequences; the median of “rpm ratio (pull-down/input)” is about 0.5, and the highest 2% start at about 5.5. What follows is part of a selection rich in the highest values, with near analogues and random picks from the rest.

These sequences were tested against T1, MBP-FoxP3dN (Mus musculus, UniProt Q99JB6 188-423) (assay: PD-seq (MBP pull-down with sequencing); 20 mM Tris-HCl pH 7.5, 100 mM NaCl, 1.5 mM MgCl2, 0.4 uM protein, 0.1 uM dsDNA library, 30 min, room temperature, amylose pull-down; high values mean tight binding). Details: protein: recombinant; tags: His6-MBP; chain copies: 2; dsDNA, one strand shown.
T1 sequence: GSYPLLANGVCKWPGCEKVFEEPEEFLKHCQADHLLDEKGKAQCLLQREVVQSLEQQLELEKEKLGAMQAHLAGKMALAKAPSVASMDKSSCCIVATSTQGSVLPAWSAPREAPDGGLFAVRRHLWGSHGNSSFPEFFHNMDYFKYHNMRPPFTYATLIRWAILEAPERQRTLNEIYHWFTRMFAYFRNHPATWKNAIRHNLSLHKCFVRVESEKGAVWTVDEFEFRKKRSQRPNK
Summary of the method: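 A degenerate double-stranded DNA library, filled in with Klenow, was added at 0.1 µM to 0.4 µM His6-MBP-tagged mouse FoxP3 or FoxP1 fragment lacking the N-terminus, expressed in E. coli. Incubation lasted 30 min at room temperature in Tris pH 7.5 buffer with NaCl and MgCl2, after which complexes were collected on amylose resin, washed three times, digested with proteinase K to free the DNA, barcoded by PCR and sequenced by Illumina. Binding is the pooled-replicate reads-per-million enrichment of pull-down over input.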

Row | Sequence | binding signal
1 | GATGATTGTTCTCCCAGCTGATGAATTAAAGTGCTCGAGTAAACAAATTTTCCTAATCTTTCTGTTCAAGCGCCATCTAC | 0.358 RPM ratio (pull-down/input)
2 | GATGATTGTTCTCCCAGCTGATGAATTTGTCACTTCGAGTAAACAAATTTTCCTAATCTTTCTGTTCAAGCGCCATCTAC | 5.39 RPM ratio (pull-down/input)
3 | GATGATTGTTCTCCCAGCTGATGAATTAAAGCATTCGAGTAAACAAATTTTCCTAATCTTTCTGTTCAAGCGCCATCTAC | 5.57 RPM ratio (pull-down/input)
4 | GATGATTGTTCTCCCAGCTGATGAATTTGCAATTTCGAGTAAACAAATTTTCCTAATCTTTCTGTTCAAGCGCCATCTAC | 2.77 RPM ratio (pull-down/input)
5 | GATGATTGTTCTCCCAGCTGATGAATTTGTTTATTCGAGTAAACAAATTTTCCTAATCTTTCTGTTCAAGCGCCATCTAC | 7.73 RPM ratio (pull-down/input)
6 | GATGATTGTTCTCCCAGCTGATGAATTAGTCCGCTCGAGTAAACAAATTTTCCTAATCTTTCTGTTCAAGCGCCATCTAC | 0.349 RPM ratio (pull-down/input)
7 | GATGATTGTTCTCCCAGCTGATGAATTCTCTCCATCGAGTAAACAAATTTTCCTAATCTTTCTGTTCAAGCGCCATCTAC | 0.223 RPM ratio (pull-down/input)
8 | GATGATTGTTCTCCCAGCTGATGAATTTATTTAGTCGAGTAAACAAATTTTCCTAATCTTTCTGTTCAAGCGCCATCTAC | 5.5 RPM ratio (pull-down/input)
9 | GATGATTGTTCTCCCAGCTGATGAATTCGCGGAGTCGAGTAAACAAATTTTCCTAATCTTTCTGTTCAAGCGCCATCTAC | 0.23 RPM ratio (pull-down/input)
10 | GATGATTGTTCTCCCAGCTGATGAATTGTGTGTATCGAGTAAACAAATTTTCCTAATCTTTCTGTTCAAGCGCCATCTAC | 6.39 RPM ratio (pull-down/input)
11 | GATGATTGTTCTCCCAGCTGATGAATTCTGTTTGTCGAGTAAACAAATTTTCCTAATCTTTCTGTTCAAGCGCCATCTAC | 6.99 RPM ratio (pull-down/input)
12 | GATGATTGTTCTCCCAGCTGATGAATTGTCGTGTTCGAGTAAACAAATTTTCCTAATCTTTCTGTTCAAGCGCCATCTAC | 0.915 RPM ratio (pull-down/input)
13 | GATGATTGTTCTCCCAGCTGATGAATTTTGCGGATCGAGTAAACAAATTTTCCTAATCTTTCTGTTCAAGCGCCATCTAC | 0.597 RPM ratio (pull-down/input)
14 | GATGATTGTTCTCCCAGCTGATGAATTAGTTCTGTCGAGTAAACAAATTTTCCTAATCTTTCTGTTCAAGCGCCATCTAC | 0.398 RPM ratio (pull-down/input)
15 | GATGATTGTTCTCCCAGCTGATGAATTAGTTTGCTCGAGTAAACAAATTTTCCTAATCTTTCTGTTCAAGCGCCATCTAC | 5.59 RPM ratio (pull-down/input)
16 | GATGATTGTTCTCCCAGCTGATGAATTCCACCCGTCGAGTAAACAAATTTTCCTAATCTTTCTGTTCAAGCGCCATCTAC | 0.242 RPM ratio (pull-down/input)
17 | GATGATTGTTCTCCCAGCTGATGAATTATATCTGTCGAGTAAACAAATTTTCCTAATCTTTCTGTTCAAGCGCCATCTAC | 0.544 RPM ratio (pull-down/input)
18 | GATGATTGTTCTCCCAGCTGATGAATTATTTATTTCGAGTAAACAAATTTTCCTAATCTTTCTGTTCAAGCGCCATCTAC | 2.74 RPM ratio (pull-down/input)
19 | GATGATTGTTCTCCCAGCTGATGAATTCTTAAACTCGAGTAAACAAATTTTCCTAATCTTTCTGTTCAAGCGCCATCTAC | 0.267 RPM ratio (pull-down/input)
20 | GATGATTGTTCTCCCAGCTGATGAATTGCCTGCGTCGAGTAAACAAATTTTCCTAATCTTTCTGTTCAAGCGCCATCTAC | 0.937 RPM ratio (pull-down/input)

Row | Sequence | binding signal
21 | GATGATTGTTCTCCCAGCTGATGAATTGTTGTCTTCGAGTAAACAAATTTTCCTAATCTTTCTGTTCAAGCGCCATCTAC | 5.62 RPM ratio (pull-down/input)
22 | GATGATTGTTCTCCCAGCTGATGAATTCTGGTCGTCGAGTAAACAAATTTTCCTAATCTTTCTGTTCAAGCGCCATCTAC | 0.464 RPM ratio (pull-down/input)
23 | GATGATTGTTCTCCCAGCTGATGAATTTAGCCCATCGAGTAAACAAATTTTCCTAATCTTTCTGTTCAAGCGCCATCTAC | 1.28 RPM ratio (pull-down/input)
24 | GATGATTGTTCTCCCAGCTGATGAATTTTGTATTTCGAGTAAACAAATTTTCCTAATCTTTCTGTTCAAGCGCCATCTAC | 5.33 RPM ratio (pull-down/input)
25 | GATGATTGTTCTCCCAGCTGATGAATTATGATGGTCGAGTAAACAAATTTTCCTAATCTTTCTGTTCAAGCGCCATCTAC | 1.33 RPM ratio (pull-down/input)
26 | GATGATTGTTCTCCCAGCTGATGAATTCCTATCGTCGAGTAAACAAATTTTCCTAATCTTTCTGTTCAAGCGCCATCTAC | 0.382 RPM ratio (pull-down/input)
27 | GATGATTGTTCTCCCAGCTGATGAATTCGTGTTGTCGAGTAAACAAATTTTCCTAATCTTTCTGTTCAAGCGCCATCTAC | 2.75 RPM ratio (pull-down/input)
28 | GATGATTGTTCTCCCAGCTGATGAATTATTTTATTCGAGTAAACAAATTTTCCTAATCTTTCTGTTCAAGCGCCATCTAC | 0.489 RPM ratio (pull-down/input)
29 | GATGATTGTTCTCCCAGCTGATGAATTTCTTATGTCGAGTAAACAAATTTTCCTAATCTTTCTGTTCAAGCGCCATCTAC | 0.657 RPM ratio (pull-down/input)
30 | GATGATTGTTCTCCCAGCTGATGAATTTGACTTTTCGAGTAAACAAATTTTCCTAATCTTTCTGTTCAAGCGCCATCTAC | 0.49 RPM ratio (pull-down/input)
31 | GATGATTGTTCTCCCAGCTGATGAATTTATGGAGTCGAGTAAACAAATTTTCCTAATCTTTCTGTTCAAGCGCCATCTAC | 0.454 RPM ratio (pull-down/input)
32 | GATGATTGTTCTCCCAGCTGATGAATTGCATTTCTCGAGTAAACAAATTTTCCTAATCTTTCTGTTCAAGCGCCATCTAC | 2.75 RPM ratio (pull-down/input)
33 | GATGATTGTTCTCCCAGCTGATGAATTGGTGAGGTCGAGTAAACAAATTTTCCTAATCTTTCTGTTCAAGCGCCATCTAC | 0.385 RPM ratio (pull-down/input)
34 | GATGATTGTTCTCCCAGCTGATGAATTCGCCGCATCGAGTAAACAAATTTTCCTAATCTTTCTGTTCAAGCGCCATCTAC | 0.966 RPM ratio (pull-down/input)
35 | GATGATTGTTCTCCCAGCTGATGAATTGTACTATTCGAGTAAACAAATTTTCCTAATCTTTCTGTTCAAGCGCCATCTAC | 0.669 RPM ratio (pull-down/input)
36 | GATGATTGTTCTCCCAGCTGATGAATTGTGTTCATCGAGTAAACAAATTTTCCTAATCTTTCTGTTCAAGCGCCATCTAC | 1.77 RPM ratio (pull-down/input)
37 | GATGATTGTTCTCCCAGCTGATGAATTCAGCTCATCGAGTAAACAAATTTTCCTAATCTTTCTGTTCAAGCGCCATCTAC | 0.381 RPM ratio (pull-down/input)
38 | GATGATTGTTCTCCCAGCTGATGAATTTATTGTCTCGAGTAAACAAATTTTCCTAATCTTTCTGTTCAAGCGCCATCTAC | 6.72 RPM ratio (pull-down/input)
39 | GATGATTGTTCTCCCAGCTGATGAATTCACTAAATCGAGTAAACAAATTTTCCTAATCTTTCTGTTCAAGCGCCATCTAC | 0.211 RPM ratio (pull-down/input)
40 | GATGATTGTTCTCCCAGCTGATGAATTATGCATGTCGAGTAAACAAATTTTCCTAATCTTTCTGTTCAAGCGCCATCTAC | 6.46 RPM ratio (pull-down/input)
